# Shown are actives, neighbours in structure and some others; about 21% of the full set was active somewhere.
# Shiga inhibitor = inhibitors of Shiga toxin in Vero cells; Vero cells, Shiga toxin protein synthesis inhibition reporter; inhibition, % at 38.7 µM; 9.2% of 290,000 active; AID 2315; in the data active = inhibition mostly above about 28%, no sharp cut-off; inactive = mostly below about 43%; also: 0% is about no effect
# NS1 inh = blocks influenza NS1 protein function | Potency, µM (series often up to 46.1 µM), without a hit: top-dose activity, positive = more growth | 0.4% of 270,000 active | AID 2326; calls by dose curve; also: potency is read from the fitted curve at half-maximal effect; actives are rising curves; nearly all actives have a fitted effect of over 50% in size
#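 Growth recovery, yeast-based: influenza A NS1 expressed in S. cerevisiae causes slow growth, and suppressors are detected by OD600. The parent strain without NS1 is used as positive control.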
# Pf growth 48h = inhibits P. falciparum growth in the first generation, 48 h; P. falciparum luciferase growth in erythrocytes, 48 h; Potency, µM (top dose mostly 28.7 µM), for the others: top-dose activity change, negative = inhibition, most hits filed as inhibitors; 5.9% of 310,000 active; also: potency is read from the fitted curve at half-maximal effect; % is scaled to controls: 0 for no effect and ±100 for the full control effect
#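 Compounds are pin-transferred into medium, infected erythrocytes (2% hematocrit, 0.1% parasitemia final) are added, and plates sit one parasite generation at 37 C in 5% CO2. Detection reagent is then added and luminescence measured.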
# Cycloheximide cs = counter-screen hit for Shiga toxin inhibitors, cycloheximide; max response, %; AID 2314; cell reporter, cycloheximide protein synthesis inhibition counterscreen; 12% of 300,000 active; in the data active = max response mostly above about 13%, no sharp cut-off; inactive = mostly below about 14%; also: read at 38.3 µM for the half of the compounds with a filed dose; 0% is about no effect
# Pf growth 96h = inhibits malaria parasite growth, 96 h; 6.9% of 320,000 active; Potency, µM (series often up to 28.7 µM), without a hit: at the highest dose activity change, negative = inhibition, hits mostly inhibitors; P. falciparum luciferase reporter growth, 96 h; also: potency is read from the fitted curve at half-maximal effect; % is scaled to controls: 0 for no effect and ±100 for the full control effect
#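 Delayed-death screen, second-generation endpoint: infected erythrocytes, 2% hematocrit, 0.05% parasitemia final; 96 hours at 37 C, 5% CO2; luciferase detection reagent; luminescence decrease equals reduced growth.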
# Active calls of the source: *; i = inactive; ? = inconclusive; . = no result shown; [ ] = another dose, or the depositor's remark. Unless noted, calls follow the shape of the dose curve; as a rule, active = well fitted inhibition curve with a large enough effect; inconclusive = small, poorly fitted or top-dose-only effect, or another doubt; inactive = no such curve, though single readings can be large or run the other way.
SMILES,Shiga inhibitor,NS1 inh,Pf growth 48h,Cycloheximide cs,Pf growth 96h
COc1ccc(C(=O)N/N=C(\C)CC(=O)N2CCN(C=O)CC2)cc1,24,-2%,-1%,31*,27%
COCCN(C(=O)COC(=O)C1(C)CC1(Cl)Cl)c1c(N)n(Cc2ccccc2)c(=O)[nH]c1=O (configuration not stated),8,4%,5%,-1,10%
COc1ccc(-c2n(CC(=O)OC3CC(C)CCC3C(C)C)c3ccccc3[n+]2C)cc1 (configuration not stated),10,2%,19%,-7,30%
Cc1cc(-c2ccco2)n(-c2ccccc2)n1,-11,?,.,1,.
CCOC(=O)Cc1csc(NC(=O)Cc2ccccc2[N+](=O)[O-])n1,85,.,12%,18*,?
CS(=O)(=O)Nc1ccc(C2=NN(C(=O)c3ccco3)C(c3cccc(F)c3)C2)cc1 (configuration not stated),-21,.,13µM*,6,?
Cc1ccc(OCCn2cc(/C=C(\C#N)C(=O)NCC3CCCO3)c3ccccc32)cc1 (configuration not stated),-9,?,10µM*,12,92%
COc1cc(OC)c(N(C)S(=O)(=O)c2cccc(C(=O)Nc3nc(C)cs3)c2)cc1Cl,.,.,13µM*,.,?
O=C(CN1CCN(c2ncccn2)CC1)NCCC1=CCCCC1,-10,-28%,-14%,1,?
O=C(NCc1ccccn1)c1nc(-c2cccs2)no1,43,.,-5%[5.75 µM],-1,26%[5.75 µM]
O=C(NCc1ccco1)c1nc2ccccc2s1,77*,-84%,65%,23*,.
Oc1ccccc1-c1cc(C(F)(F)F)[nH]n1,-6,-128%,?,10,9.3µM*
CCc1c(C)[nH]n(-c2nc(-c3ccccc3)cs2)c1=O,1,.,2%,10,5%
Cc1ccsc1C(=O)NCCc1c[nH]c2ccccc12,73*,-37%,154%,36*,113%
O=C(Cn1nnc2ccccc21)N1CCCCC1,13,8%,-5%,10,101%
CCOC(=O)c1sc(/S(C)=N\S(=O)(=O)c2cccc(Cl)c2)c2c1CCC=C2 (configuration not stated),-10,-1%,?,1,?
O=C1N(Cc2cccnc2)C[C@@H]2C[C@@H](c3cccc(OC4CCCC4)c3)N3CCC[C@@]123,-17,-2%,8.3µM*,1,42%
Cc1nsc2c1ccc1ccccc12,23,-10%,37%,3,-12%
CC(=O)Nc1ccc(SC[C@H](Cc2ccccc2)N2CCN(CC(C)C)CCC2=O)cc1,-4,-2%,7.4µM*,-2,4.7µM*
Cc1ccc(S(=O)(=O)NCc2ccncc2)c(C)c1C,19,5%,-17%,4,12µM*
O=C(NC1CCSC1=O)c1cccc(C(=O)NC2CCSC2=O)c1 (configuration not stated),5,6%,-6%,-3,40%
C1=Nc2c(Nc3ccccc3)ncnc2Oc2ccccc21,13,-18%,29%,-3,13µM*
NC(=O)Cc1ccc(C(=O)c2ccc(Cl)cc2)s1,57*,.,58%,46,0%
Cc1ccnc(NS(=O)(=O)c2ccc(NS(=O)(=O)c3ccc([N+](=O)[O-])cc3)cc2)n1,6,4%,27%,-4,-3%
Cc1ccc(S(=O)(=O)N2CCCCCC2)cc1C(=O)NCc1ccccn1,-9,6%,-2%,-4,19%
SMILES,Shiga inhibitor,NS1 inh,Pf growth 48h,Cycloheximide cs,Pf growth 96h
O=C(COC(=O)CNC(=O)c1ccccc1F)Nc1ncc(Cl)cc1Cl,.,.,-24%,.,-21%
CN(C)S(=O)(=O)c1ccc2c(c1)C(=NO)c1cc(S(=O)(=O)N(C)C)ccc1-2,1,3%,-22%,-3,2.6µM*
OCC1(Cc2cccc(Cl)c2)CCCN(Cc2cnn(-c3ccccc3)c2)C1 (configuration not stated),-14,3%,8.3µM*,-3,-8%
CCOC(=O)c1cc(-c2ccc3c(c2)OCCO3)n[nH]1,61*,-4%,123%,48*,53%
Cc1c(C(=O)N2CCN(C)CC2)oc2ccc(S(=O)(=O)N3CCOCC3)cc12,13,-14%,-21%,-2,8.3µM*
Cc1ccnn1CCC(=O)N1CCCC(N2CCN(c3cccc(Cl)c3)CC2)C1 (configuration not stated),10,-3%,-3%,6,-6%
Cc1ccc(S(=O)(=O)N2[C@@H](c3ccc(Cl)cc3)C(C(=O)O)=CC[C@H]2c2ccc(Cl)cc2)cc1,.,.,-2%,.,?
CCOC(=O)c1ccc(Nc2nnc(C)c3ccccc23)cc1,56*,-40%,-12%,20*,-1%
Cc1ccc(NC(=O)c2ccc(NC(=O)C3CCCCC3C(=O)O)cc2)cc1 (configuration not stated),75*,8%,31%,30*,16%
C/C(=N\NC(=O)CCc1ccc(S(=O)(=O)N2CCOCC2)cc1)c1ccc(Br)cc1,-1,.,-39%,-1,?
O=C(O)c1cccc(CSc2nnc(-c3ccco3)o2)c1,21,-2%,.,9,41%
CCn1c(CC(=O)Nc2ccccc2C)nnc1SCC(=O)NC1CCCC1,19,-8%,?,21*,28%
O=[N+]([O-])c1cccc2nc(-c3ccccc3)c(-c3ccccc3)nc12,12,2%,-15%,-1,-4%
NC(=O)OCC(COC(N)=O)c1ccccc1,-16,-3%,33%,-4,0%
C=C(C)C(=O)Oc1ccc(N2C(=O)CCC2=O)cc1,18,-1%,28%,17*,-17%
Cc1onc(-c2ccccc2)c1C(=O)O/N=C(\N)c1ccc([N+](=O)[O-])o1,-3,-39%,?,4,12µM*
COc1ccc(/C=C2\CCCC(C(=O)C(F)(F)F)=C2O)cc1OC,76,.,0%,20*,?
CC(C)C[C@H]1CN=C(Nc2ccccc2)N1CCCC1CCCC1,-2,-40%,?,-3,12µM*
CCn1cc(C(=O)N[C@H](C(=O)NCCCn2ccnc2)C(C)C)c(=O)c2cc3c(cc21)OCO3,-4,-12%,-15%,-2,8%
COCCn1c(-c2ccco2)nc2nc3ccccc3nc21,26,-13%,-4%,11,-10%
O=C(N/N=C/c1cccs1)c1cc(-c2cccc3ccccc23)n[nH]1,-26,5%,46%,47*,-22%
COc1ccc(CCNC(=O)c2cccs2)cc1OC,8,1%,-28%[1.15 µM],-2,-14%
Cc1cc(C)cc(SCc2noc(C(=O)NCCCN3CCOCC3)c2C(=O)NCCCN2CCOCC2)c1,-7,6%,9.3µM*,-2,?
CN(C)CCN1C(=O)c2ccccc2N(C)c2ccccc21,.,.,-18%,.,3µM*
CC(C)c1nnc(NC(=O)c2cnccn2)s1,38*,-10%,72%,17*,-29%
O=C(/C=C1\NC2(CCCC2)Cc2ccccc21)C(=O)N/N=C/c1ccccc1O,31,?,0%,23*,0%
Cc1cc(C2CCCCC2)n(O)c(=O)c1,.,.,0.74µM*,.,0.47µM*
